# Several values for one entry are separate records, joined by “and”; a condition that tells them apart may be missing. Equal values may be shown once. Among all 5,500 compounds or so, about 2,000 (36%) were called active. Roughly 18% stayed inconclusive and do not appear here. Rule as the data show it: active = normalized growth mostly below about 0.91 (no sharp cut-off); inconclusive = no clear call, values can overlap the other calls; inactive = mostly above about 0.92. Some of the results follow.
# Assay: chemical genetic growth profiling, strain panel (AID 1159580);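 also: tested at 20 µM; growth read once vehicle control cultures reached saturation at 30 °C; 1 = growth at the plate median or of vehicle wells; lower values mean less growth of the strain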
# Conditions: S. cerevisiae deletion strains, growth OD
smiles,measurement,setting,value
C1CCC(C(CC2CCCCN2)C2CCCCC2)CC1 (stereo not drawn),normalized growth,"locus YAL013W, strain DEP1, stronger effect = lower value",0.789 (active)
same,normalized growth,"locus YAL021C, strain ccr4, stronger effect = lower value",0.628 (active)
same,normalized growth,"locus YAL026C, strain drs2, stronger effect = lower value",0.0926 (active)
same,normalized growth,"locus YAL030W, strain snc1, stronger effect = lower value",0.986 (inactive)
same,normalized growth,"locus YBL061C, strain skt5, stronger effect = lower value",0.935 (inactive)
same,normalized growth,"locus YBR009C, strain hhf1, stronger effect = lower value",0.955 (inactive)
same,normalized growth,"locus YBR021W, strain FUR4, stronger effect = lower value",0.219 (active)
same,normalized growth,"locus YBR023C, strain chs3, stronger effect = lower value",0.884 (active)
same,normalized growth,"locus YBR171W, strain sec66, stronger effect = lower value",0.973 (inactive)
same,normalized growth,"locus YBR229C, strain ROT2, stronger effect = lower value",0.99 (inactive)
same,normalized growth,"locus YBR231C, strain swc5, stronger effect = lower value",0.554 (active)
same,normalized growth,"locus YBR279W, strain paf1, stronger effect = lower value",0.969 (inactive)
same,normalized growth,"locus YCL011C, strain gbp2, stronger effect = lower value",0.97 (inactive)
same,normalized growth,"locus YCL016C, strain dcc1, stronger effect = lower value",0.955 (inactive)
same,normalized growth,"locus YCL029C, strain bik1, stronger effect = lower value",0.873 (active)
same,normalized growth,"locus YCL061C, strain MRC1, stronger effect = lower value",0.992 (inactive)
same,normalized growth,"locus YCL069W, strain vba3, stronger effect = lower value",0.965 (inactive)
same,normalized growth,"locus YCR088W, strain abp1, stronger effect = lower value",0.96 (inactive)
same,normalized growth,"locus YDL005C, strain med2, stronger effect = lower value",0.983 (inactive)
same,normalized growth,"locus YDL035C, strain GPR1, stronger effect = lower value",0.493 (active)
same,normalized growth,"locus YDL040C, strain nat1, stronger effect = lower value",0.978 (inactive)
same,normalized growth,"locus YDL074C, strain BRE1, stronger effect = lower value",0.585 (active)
same,normalized growth,"locus YDL101C, strain DUN1, stronger effect = lower value",0.173 (active)
same,normalized growth,"locus YDL134C, strain PPH21, stronger effect = lower value",0.209 (active)
same,normalized growth,"locus YDL185W, strain tfp1, stronger effect = lower value",1.01 (inactive)
same,normalized growth,"locus YDL192W, strain arf1, stronger effect = lower value",0.0725 (active)
same,normalized growth,"locus YDR001C, strain nth1, stronger effect = lower value",0.967 (inactive)
same,normalized growth,"locus YDR069C, strain doa4, stronger effect = lower value",0.706 (active)
same,normalized growth,"locus YDR101C, strain arx1, stronger effect = lower value",0.911 (active)
same,normalized growth,"locus YDR137W, strain rgp1, stronger effect = lower value",1.32 [resistant] (active)
same,normalized growth,"locus YDR159W, strain sac3, stronger effect = lower value",0.965 (inactive)
same,normalized growth,"locus YDR162C, strain NBP2, stronger effect = lower value",0.0586 (active)
same,normalized growth,"locus YDR195W, strain ref2",1.13 (inactive)
same,normalized growth,"locus YDR297W, strain sur2, stronger effect = lower value",0.987 (inactive)
same,normalized growth,"locus YDR318W, strain mcm21, stronger effect = lower value",0.646 (active)
same,normalized growth,"locus YDR334W, strain swr1, stronger effect = lower value",0.972 (inactive)
same,normalized growth,"locus YDR335W, strain msn5, stronger effect = lower value",0.957 (inactive)
same,normalized growth,"locus YDR388W, stronger effect = lower value",0.125 (active)
same,normalized growth,"locus YDR392W, strain spt3, stronger effect = lower value",0.871 (inactive)
same,normalized growth,"locus YDR502C, strain sam2, stronger effect = lower value",0.594 (active)
same,normalized growth,"locus YEL003W, strain gim4, stronger effect = lower value",0.946 (inactive)
same,normalized growth,"locus YEL037C, strain rad23, stronger effect = lower value",0.974 (inactive)
same,normalized growth,"locus YEL061C, strain CIN8 (second series), stronger effect = lower value",0.973 (inactive)
same,normalized growth,"locus YEL061C, strain CIN8, stronger effect = lower value",0.658 (active)
same,normalized growth,"locus YER015W, strain faa2, stronger effect = lower value",0.979 (inactive)
same,normalized growth,"locus YER016W, strain bim1, stronger effect = lower value",0.972 (inactive)
same,normalized growth,"locus YER110C, stronger effect = lower value",0.935 (inactive)
same,normalized growth,"locus YER111C, strain swi4, stronger effect = lower value",0.991 (inactive)
same,normalized growth,"locus YER155C, strain BEM2 (second series), stronger effect = lower value",0.912 (inactive)
same,normalized growth,"locus YER155C, strain BEM2, stronger effect = lower value",0.957 (inactive)
same,normalized growth,"locus YER167W, strain BCK2, stronger effect = lower value",0.718 (active)
same,normalized growth,"locus YFR010W, strain ubp6, stronger effect = lower value",0.601 (active)
same,normalized growth,"locus YGL078C, strain dbp3, stronger effect = lower value",0.999 (inactive)
same,normalized growth,"locus YGL086W, strain mad1, stronger effect = lower value",0.333 (active)
same,normalized growth,"locus YGL167C, strain pmr1, stronger effect = lower value",0.989 (inactive)
same,normalized growth,"locus YGL173C, strain kem1, stronger effect = lower value",0.962 (inactive)
same,normalized growth,"locus YGL227W, strain vid30, stronger effect = lower value",0.991 (inactive)
same,normalized growth,"locus YGL240W, strain doc1, stronger effect = lower value",0.989 (inactive)
same,normalized growth,"locus YGL248W, strain PDE1, stronger effect = lower value",0.227 (active)
same,normalized growth,"locus YGL253W, strain hxk2, stronger effect = lower value",0.973 (inactive)
same,normalized growth,"locus YGR135W, strain pre9, stronger effect = lower value",0.501 (active)
same,normalized growth,"locus YGR252W, strain gcn5, stronger effect = lower value",0.271 (active)
same,normalized growth,"locus YHR013C, strain ard1, stronger effect = lower value",0.842 (active)
same,normalized growth,"locus YHR027C, strain rpn1, stronger effect = lower value",0.987 (inactive)
same,normalized growth,"locus YHR030C, strain SLT2, stronger effect = lower value",0.0919 (active) and 1.01 (inactive)
same,normalized growth,"locus YHR079C, strain IRE1 (second series), stronger effect = lower value",0.93 (inactive)
same,normalized growth,"locus YHR079C, strain IRE1, stronger effect = lower value",1.02 (inactive)
same,normalized growth,"locus YHR094C, strain hxt1, stronger effect = lower value",1.01 (inactive)
same,normalized growth,"locus YHR129C, strain ARP1, stronger effect = lower value",0.742 (active)
same,normalized growth,"locus YHR142W, strain chs7, stronger effect = lower value",0.774 (active)
same,normalized growth,"locus YHR200W, strain rpn10, stronger effect = lower value",0.922 (inactive)
same,normalized growth,"locus YIL066C, strain RNR3, stronger effect = lower value",0.504 (active)
same,normalized growth,"locus YIL073C, strain SPO22, stronger effect = lower value",0.124 (active)
same,normalized growth,"locus YIL125W, strain kgd1, stronger effect = lower value",1.02 (inactive)
same,normalized growth,"locus YIR030C, strain dcg1, stronger effect = lower value",0.897 (active)
same,normalized growth,"locus YJL092W, strain hpr5, stronger effect = lower value",0.984 (inactive)
same,normalized growth,"locus YJL095W, strain BCK1 (second series), stronger effect = lower value",0.927 (inactive)
same,normalized growth,"locus YJL095W, strain BCK1, stronger effect = lower value",0.169 (active) and 1.01 (inactive)
same,normalized growth,"locus YJL115W, strain asf1, stronger effect = lower value",0.984 (inactive)
same,normalized growth,"locus YJL129C, strain trk1, stronger effect = lower value",0.953 (inactive)
same,normalized growth,"locus YJL134W, strain LCB3, stronger effect = lower value",0.996 (inactive)
same,normalized growth,"locus YJL154C, strain vps35, stronger effect = lower value",0.964 (inactive)
same,normalized growth,"locus YJL164C, strain tpk1, stronger effect = lower value",0.968 (inactive)
same,normalized growth,"locus YJL166W, strain qcr8, stronger effect = lower value",0.984 (inactive)
same,normalized growth,"locus YJL168C, strain set2, stronger effect = lower value",0.731 (active)
same,normalized growth,"locus YJL187C, strain SWE1 (second series), stronger effect = lower value",0.521 (active)
same,normalized growth,"locus YJL187C, strain SWE1, stronger effect = lower value",0.973 (inactive)
same,normalized growth,"locus YJR043C, strain POL32, stronger effect = lower value",0.722 (active)

# Source: PubChem BioAssay AID1159580 (chemical genetic matrix, 2015)
